A short description of test [1]: ATG_XTT_Cytotoxicity: Cytotoxicity Assessment in the Attagene TRANS-FACTORIAL HepG2 Assay (AID 2283584).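 As to AC50: XTT signal for cell number as viability in transfected HepG2 cells; cells exposed to compound for 24 h before reading; active means loss of viability signal versus DMSO baseline.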 The gist of the method:
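24 h chemical exposure of reporter-transfected HepG2; XTT signal loss vs DMSO indicates cytotoxicity.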

Test [2] can be described thus: TOX21_p53_BLA_p2_viability: Viability Assessment in the Tox21 HCT-116 p53 Agonism Beta-lactamase Assay, Phase 2 (AID 2283591).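 Also: compound exposure lasted 16 h at 37 °C; actives lower the ATP signal meaning cytotoxicity.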 The gist of the method:
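HCT116 p53-bla cells, 4000/well, dosed after 5 h plating (217-fold dilution of DMSO stocks) and incubated 16 h at 37C. Viability taken as cellular ATP by CellTiter-Glo luminescence after 30 min RT; signal loss marks cytotoxicity.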

Test [3] concerns the target Cellular tumor antigen p53 (Homo sapiens) (UniProt P04637). Kind of test: TOX21_p53_BLA_p2_ratio: Tox21 HCT-116 p53 Agonism Beta-lactamase Assay, Ratio, Phase 2 (AID 2283592). A digest of the protocol:
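DMSO-normalized, positive-direction endpoint derived from the 460 nm/530 nm FRET ratio in HCT116 p53 beta-lactamase reporter cells exposed 16 h at 37C and loaded with CCF4-AM for 2 h.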

Test [4] is described as follows: TOX21_p53_BLA_p3_viability: Viability Assessment in the Tox21 HCT-116 p53 Agonism Beta-lactamase Assay, Phase 3 (AID 2283593).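 Also: cells exposed to compound for 16 h before reading.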 The gist of the method:
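HCT116 cells, 4000/well, dosed 5 h after plating by pin transfer (217-fold dilution from DMSO stock) and incubated 16 h at 37C, 5% CO2. Viability read as ATP luminescence with CellTiter-Glo after 30 min at room temperature.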

For test [5], the target named is Cellular tumor antigen p53 (Homo sapiens) (UniProt P04637). In words: TOX21_p53_BLA_p3_ratio: Tox21 HCT-116 p53 Agonism Beta-lactamase Assay, Ratio, Phase 3 (AID 2283596). A digest of the protocol: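 Cells were seeded at 4000/well, rested 5 h at 37C, then dosed with DMSO compound solutions (217-fold dilution) for 16 h. CCF4-AM substrate was loaded for 2 h at room temperature, and the 460/530 nm emission ratio was fitted for gain of signal versus DMSO.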

Test [6] can be described thus: TOX21_p53_BLA_p4_viability: Viability Assessment in the Tox21 HCT-116 p53 Agonism Beta-lactamase Assay, Phase 4 (AID 2283597).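 Also: hits lower the luminescence signal meaning cytotoxicity.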 The gist of the method:
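In this multiplexed secondary endpoint, HCT116 cells (4000 per well, compound at 5 h, 16 h treatment) received CellTiter-Glo after the beta-lactamase read. Luminescence after 30 min RT reflects ATP, and falling signal marks cytotoxicity.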

Test [7] deals with Cellular tumor antigen p53 (Homo sapiens) (UniProt P04637). Kind of test: TOX21_p53_BLA_p5_ratio: Tox21 HCT-116 p53 Agonism Beta-lactamase Assay, Ratio, Phase 5 (AID 2283599). A digest of the protocol:
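HCT-116 p53-bla cells (4000/well) plated 5 h, dosed with compound (217-fold DMSO dilution) for 16 h at 37 C; CCF4-AM substrate 2 h at room temperature. Activity is the 460/530 nm emission ratio (405 nm excitation), fitted in gain-of-signal direction versus DMSO.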

The nature of test [8]: TOX21_p53_BLA_p5_viability: Viability Assessment in the Tox21 HCT-116 p53 Agonism Beta-lactamase Assay, Phase 5 (AID 2283600). The gist of the method:
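Here cell health was gauged by ATP levels in wells holding 4000 cells, each treated 16 h with DMSO-delivered compounds at 217-fold dilution; reduced luminescence marked toxicity.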

Test [9] concerns the target Cellular tumor antigen p53 (Homo sapiens) (UniProt P04637). In words: TOX21_p53_BLA_p4_ratio: Tox21 HCT-116 p53 Agonism Beta-lactamase Assay, Ratio, Phase 4 (AID 2283601). The gist of the method:
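HCT-116 p53 beta-lactamase reporter cells (4000/well) preincubated 5 h, then compound (217-fold dilution of DMSO stock) for 16 h at 37C. CCF4-AM substrate added 2 h at room temperature; 460/530 nm emission ratio fitted upward versus DMSO.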

Each structure is given as a SMILES string. Where “and” joins values, the source holds several entries; their conditions need not be identical. Equal entries are not always repeated. Records with an inconclusive call do not appear. Calls of active or inactive are those of the source. The calls were made as follows: active = hit-call score of the fitted dose curve at least 0.9, where 1 is the maximum; inconclusive = response in the unintended direction; inactive = score below 0.9.

Sequence of Cellular tumor antigen p53 (Homo sapiens) (P04637 whole entry, looked up): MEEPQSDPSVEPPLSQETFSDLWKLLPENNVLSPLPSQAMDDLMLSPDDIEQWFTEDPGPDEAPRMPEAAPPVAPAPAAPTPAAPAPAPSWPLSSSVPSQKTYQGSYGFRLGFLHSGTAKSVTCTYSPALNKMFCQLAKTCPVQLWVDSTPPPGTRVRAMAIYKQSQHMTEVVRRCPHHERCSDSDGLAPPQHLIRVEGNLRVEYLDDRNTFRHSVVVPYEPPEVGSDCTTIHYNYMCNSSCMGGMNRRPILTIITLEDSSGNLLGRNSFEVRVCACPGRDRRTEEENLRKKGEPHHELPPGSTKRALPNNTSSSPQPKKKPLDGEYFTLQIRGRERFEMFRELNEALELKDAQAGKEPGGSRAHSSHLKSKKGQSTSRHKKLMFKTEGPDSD

As to `N#CS`, the compound was classed as inactive in test [1], in test [2], in [3], in test [4], in test [5] and in test [6]. Further, the result in test [7], in test [8] and in test [9] was inactive.

Regarding `COC(=O)c1cc(Oc2ccc(Cl)cc2Cl)ccc1[N+](=O)[O-]`, the result in test [1], in test [2], in test [3], in test [4], in test [5] and in test [6] was inactive. Further, the result in [7], in test [8] and in test [9] was inactive.

Take `CCOc1ccc(N)cc1`: the result in [1], in [2], in test [4], in [5], in test [6] and in test [7] was inactive. Moreover, the result in test [8] and in test [9] was inactive.

In general, AC50 refers to the concentration giving half of the maximal activity seen. Turning to `CC(C)CC(C)(c1ccc(O)cc1)c1ccc(O)cc1`, the AC50 is 25.9 µM (active) in test [1]; 23.7 µM (active) and 75.4 µM (active) in test [2]; 41.7 µM (active) and 71.7 µM (active) in test [3]; 57.9 µM (active) and 73.5 µM (active) in test [4]; 45.2 µM (active) and 86.9 µM (active) in test [5]; 18.6 µM (active) and 46.2 µM (active) in test [6]. Besides, the AC50 is 84.6 µM (active) and 86.8 µM (active) in test [7]; 71.2 µM (active) and 81.4 µM (active) in [8]; 40.9 µM (active) and 55 µM (active) in test [9].

Take `BrCc1ccc(Br)cc1`: the outcome in test [1], in test [2], in test [3], in test [4], in test [7] and in test [8] was inactive. For the same compound, in test [9], the outcome was inactive.

In the case of `CCC[CH2][Sn]([CH2]CCC)([CH2]CCC)[CH2]CCC`, the AC50 was 33.9 µM (active) in test [1]; 30.1 µM (active) in test [2]; 20.2 µM (active) in [4]; 29.6 µM (active) in [5]; 42.2 µM (active) in test [6]; 44.3 µM (active) in [7]. Also, the AC50 in test [8] was 41 µM (active); in test [9] it was 68.7 µM (active). Besides, in test [3], the outcome was inactive.

With `CC(O)(CS(=O)(=O)c1ccc(F)cc1)C(=O)Nc1ccc(C#N)c(C(F)(F)F)c1` (stereo not drawn), the result in test [1], in test [2], in test [3], in [4], in test [5] and in test [6] was inactive. For the same compound, the result in test [7], in test [8] and in [9] was inactive.

As to `CC(C)(C)c1cc([N+](=O)[O-])cc(C(C)(C)C)c1O`, the compound was classed as inactive in test [1], in [4], in [7] and in [8]. In addition, the AC50 in test [2] was 46.1 µM (active); in test [3], 3.81 µM (active); in [5], 4.47 µM (active); in [6] it was 46.1 µM (active); in test [9], 46.1 µM (active).

Turning to `C=CC(=O)[O][Sn]([CH2]CCC)([CH2]CCC)[CH2]CCC`, the AC50 in test [1] is 1.09 µM (active); in [2], 1.86 µM (active); in test [3], 13.5 µM (active); in test [4] it was 1.64 µM (active); in test [5], 13.6 µM (active); in test [6], 1.56 µM (active). The AC50 in [7] was 13.4 µM (active); in [8], 1.82 µM (active); in test [9] it was 13.4 µM (active).

The values are drawn from PubChem BioAssay (EPA / NIEHS).
